As usually defined, the AC50 is the concentration at which the activity in the assay is half-maximal.

The structures appear in SMILES notation. Activity calls are given as the source filed them. The calls were made as follows: active = hit-call score of the fitted dose curve at least 0.9, where 1 is the maximum; inactive = score below 0.9.

This test can be described thus: ATG_BRE_CIS: Attagene CIS-FACTORIAL HepG2 Assay for human Bone Morphogenetic Protein (BMP) Response Element (BRE) (AID 2282933). Conditions: HepG2 BMP response element reporter, Attagene transcription factor profiling; actives raise or lower the signal. A digest of the protocol: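 Endogenous transcription factor activity read in transiently transfected HepG2 cells after 24 h chemical exposure. Bidirectional curve fitting against DMSO; readout is reporter transcript level by RT-PCR with capillary electrophoresis of labelled products.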
Consider `Cc1ccc(N=C=O)cc1N=C=O`, for which the compound was called inactive.
The same measure, in the same setting: the result for `[As]#[In]` reads “inactive”.
On the same count and under the same terms, the same measure for `CCCCCCCCOC(=O)c1ccc(C(=O)OCCCCCCCC)c(C(=O)OCCCCCCCC)c1`: “inactive”.
With `CCOC(=O)[C@]1(c2ccccc2)Oc2ccccc2[C@@H]1N`, the AC50 was 22.5 µM (active).
Consider `CN(C)C(=O)Nc1ccc(Cl)cc1`, for which the call was inactive.
Consider `Nc1ccc(N=Nc2ccccc2)cc1`, for which the half-maximal activity concentration (AC50) was 59.4 µM (active).
With `O=P(OCCCl)(OCCCl)OCCCl`, the result was inactive.
Same read-out and setting: the same measure for `C=CCc1ccc2c(c1)OCO2`: “inactive”.
In the case of `CC(C)(C)C(O)(CCc1ccc(Cl)cc1)Cn1cncn1` (stereo not drawn), the concentration at half-maximal activity (AC50) was 147 µM (active).
On to `CCC12COCN1COC2`, for which the call was inactive.
On the same count and under the same terms, the result for `N#CC(Br)(Br)C(N)=O` reads “inactive”.
On the same count and under the same terms, the result for `COC(=O)c1ccccc1N` reads “inactive”.
On to `O=C(N[C@H](c1ccccc1)[C@@H]1CN2CCC1CC2)c1c(Cl)ccc(C(F)(F)F)c1Cl`, for which the compound was called inactive.
Still for that read-out and setting: the same measure for `CN(C)c1ccc(C(=O)c2ccc(N(C)C)cc2)cc1`: “inactive”.
Still for that read-out and setting: the result for `O=C(Oc1ccc(Br)cc1)N1CCN2CCC1CC2` reads “inactive”.
On to `Cc1cc(N=Nc2ccccc2C)ccc1N`, for which the half-maximal activity concentration (AC50) is 33.4 µM (active).
Consider `OCCCl`, for which the result was inactive.
On to `CC(C)COC(=O)c1ccccc1C(=O)OCC(C)C`, for which the AC50 was 110 µM (active).
In the case of `Clc1ccc(C(c2ccc(Cl)cc2)C(Cl)(Cl)Cl)cc1`, the result was inactive.
Still for that read-out and setting: the same measure for `Clc1ccc(Cl)c(Cl)c1`: “inactive”; for `O=[N+]([O-])C(Br)(CO)CO`: “inactive”.
The same measure, in the same setting: the same measure for `OCCOCCO`: “inactive”.
Same read-out and setting: the result for `Nc1ccc(Cc2ccc(N)cc2)cc1` reads “inactive”; that for `Nc1cc(Cl)cc(C(=O)O)c1Cl`, “inactive”.
Regarding `C1=Cc2cccc3cccc1c23`, the compound was called inactive.
Turning to `ClCCOCCCl`, the outcome was inactive.
The same measure, in the same setting: the same measure for `Cc1cccc(N)c1N`: “inactive”; for `CC(C)(O)c1cnn2c(-c3ccc(F)c(-c4c(F)cccc4C#N)c3)cnc2n1`: “inactive”.

Source of the values: PubChem BioAssay (EPA / NIEHS).
